Assay results as given in PubChem BioAssay (EPA / NIEHS).
Records with an inconclusive call do not appear. Activity calls are given as the source filed them. The calls were made as follows: active = hit-call score of the fitted dose curve at least 0.9, where 1 is the maximum; inconclusive = response in the unintended direction; inactive = score below 0.9.

read-out: ABC Transporter (ABCB11), ABCB11 (gene 8647); assay: CLD_ABCB11_6hr: CellzDirect (CLD) Gene Expression Assay for ABC Transporter (ABCB11) at 6 hours (AID 2283675);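 also: hits raise ABCB11 mRNA level so AC50 marks induction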
Method: CLD_6hr is a cell-based, multiplexed-readout assay that uses hepatocyte, a human liver primary cell, with measurements taken at 6 hours after chemical dosing in a 96-well plate.CLD_ABCB11_6hr is one of 16 assay component(s) measured or calculated from the CLD_6hr assay. It is designed to make measurements of mRNA induction, a form of inducible reporter, as detected with chemiluminescence signals by Quantitative Nuclease Protection Assay (qNPA) technology.Data from the assay component CLD_ABCB11_6hr was analyzed at the endpoint, CLD_ABCB11_6hr, in the positive analysis fitting direction relative to DMSO as the negative control and baseline of activity. Using a type of inducible reporter, gain-of-signal activity can be used to understand changes in the reporter gene as they relate to the gene ABCB11. Furthermore, this assay endpoint can be referred to as a primary readout. To generalize the intended target to other relatable targets, this assay endpoint is annotated to the transporter intended target family, where subfamily is ABC transporter.
Human hepatocyte cultures were treated daily for two consecutive days with fresh dosing solutions containing appropriate concentrations of the 320 ToxCast chemicals (chemical identities were blinded to CellzDirect and other ToxCast collaborators), vehicle control (0.2% DMSO), and positive control inducers as summarized in Table 1. Due to the large number of treatment groups and chemicals examined, the ToxCast chemicals were divided into two groups (spanning two independent cultures of hepatocytes from separate donor preparations (Hu778: ToxCast plates 1 and 2; Hu776: ToxCast plates 3 and 4). Each preparation of human hepatocyte cultures was treated with respective vehicle control, medium only control, set of six positive controls/reference chemicals for the five hepatic receptor pathways, and a subset of eight of the ToxCast chemicals (indoxacarb, pyrithiobac-sodium, norflurazon, cyhalofop-butyl, methomyl, thiram, acetochlor, and propiconazole). These replicate data, coupled with internal replicates designed within the blinded ToxCast chemical library, provided additional data to evaluate interindividual differences between hepatocyte preparations and their potential impact on chemical profiles.Cell morphology and integrity were evaluated using phase-contrast microscopy as an indicator of hepatocyte cell health (Tyson & Green, 1987). Cultures for each treatment group (i.e., media, vehicle [0.2% DMSO], positive control inducers [multiple concentrations], and the ToxCast chemicals [multiple concentrations]) were observed and cell morphology was assessed relative to vehicle control cultures at each harvest time point (0, 6, 24, or 48 h). […] Images were evaluated at the conclusion of the study to assess changes in cell integrity and account for the effects of chemical exposure on uncharacteristic changes in concentration-dependent gene expression profiles. The results from these determinations of apparent cytotoxicity were annotated (yes/no) alongside the corresponding qNPA data for reference.At the conclusion of each treatment period, hepatocyte cultures (96-well) were washed with 1 volume of HBSS, lysed by addition of 25 ul ArrayPlate lysis buffer (HTG, Tucson, AZ), and 70 ul/well of Denaturation Oil, denatured by incubation at 95C for 10 min, and frozen at approximately -70C until analysis by nuclease protection assay (qNPA) (Roberts et al., 2007). For qNPA analysis, cell lysates were thawed at 50C for approximately 30 min, qNPA probes were added, and samples were incubated at 95C for 10 min to begin the detection process by denaturing the target RNA, dissociating the duplexes and secondary structure hybridization. At the conclusion of the hybridization period, S1 nuclease reagent was added to each sample to digest all nonprotected nucleotides at 50C for 60-90 min. […]

SMILES	outcome	AC50
CCOP(=S)(OCC)Oc1ccc2c(C)c(Cl)c(=O)oc2c1	inactive	–
CCOC(=O)COc1cc(-c2nn(C)c(OC(F)F)c2Cl)c(F)cc1Cl	inactive	–
CN1COCN(Cc2cnc(Cl)s2)C1=N[N+](=O)[O-]	inactive	–
S=C1NCCN1	inactive	–
C=C(C)[C@H]1Cc2c(ccc3c2O[C@@H]2COc4cc(OC)c(OC)cc4[C@@H]2C3=O)O1	inactive	–
CC1=NNC(=O)N(/N=C/c2cccnc2)C1	inactive	–
CCCCOC(=O)c1ccccc1C(=O)O	inactive	–
O=[N+]([O-])c1cc(C(F)(F)F)c(Cl)c([N+](=O)[O-])c1Nc1ncc(C(F)(F)F)cc1Cl	inactive	–
CC[C@H](C)[C@H]1O[C@]2(C=C[C@@H]1C)C[C@@H]1C[C@@H](C/C=C(\C)[C@@H](O[C@H]3C[C@H](OC)[C@@H](O[C@H]4C[C@H](OC)[C@@H](NC)[C@H](C)O4)[C@H](C)O3)[C@@H](C)/C=C/C=C3\CO[C@@H]4[C@H](O)C(C)=C[C@@H](C(=O)O1)[C@]34O)O2	inactive	–
CN(C)NC(=O)CCC(=O)O	inactive	–
COc1cccc(C(=O)NN(C(=O)c2cc(C)cc(C)c2)C(C)(C)C)c1C	inactive	–
CNC(=O)ON=C(C)SC	inactive	–
CCOP(=O)(OCC)Oc1cc(C)nc(C(C)C)n1	inactive	–
CCOP(=S)(OCC)Oc1cc(C)nc(C(C)C)n1	inactive	–
N#CSCSC#N	inactive	–
CCOC(=O)CC(SP(=O)(OC)OC)C(=O)OCC (stereo not given)	inactive	–
CON=C(C(=O)OC)c1ccccc1CON=C(C)c1cccc(C(F)(F)F)c1	inactive	–
CC(Oc1cccc(Cl)c1)C(=O)O (stereo not given)	inactive	–
CC(C)[C@H](C(=O)O[C@H](C#N)c1cccc(Oc2ccccc2)c1)c1ccc(Cl)cc1	inactive	–
COP(=O)(OC)SCn1c(=O)oc2cc(Cl)cnc21	inactive	–

SMILES	outcome	AC50
COc1cc(OC)nc(Sc2cccc(Cl)c2C(=O)O)n1	inactive	–
CC(C1CC1)C(O)(Cn1cncn1)c1ccc(Cl)cc1 (stereo not given)	inactive	–
CCOP(=S)(OCC)OC(Cl)C(Cl)(Cl)Cl (stereo not given)	inactive	–
C#CCC1=C(C)C(OC(=O)C2C(C=C(C)C)C2(C)C)CC1=O (stereo not given)	inactive	–
COP(=O)(OC)C(O)C(Cl)(Cl)Cl (stereo not given)	inactive	–
CCNc1nc(Cl)nc(NC(C)(C)C#N)n1	inactive	–
O=C(O)c1cc(Oc2ccc(C(F)(F)F)cc2Cl)ccc1[N+](=O)[O-]	inactive	–
CCOP(=S)(OCC)SCCSCC	inactive	–
O=c1ccc(=O)[nH][nH]1	inactive	–
CCOP(=O)(SC(C)CC)N1CCSC1=O (stereo not given)	inactive	–
Nc1nc(N)nc(NC2CC2)n1	inactive	–
CCc1cccc(CC)c1N(COC)C(=O)CCl	inactive	–
C[N+]1(C)CCCCC1	inactive	–
CCCSP(=O)(OCC)SCCC	inactive	–
CCC(CC)Nc1c([N+](=O)[O-])cc(C)c(C)c1[N+](=O)[O-]	inactive	–
CCCOCC(=Nc1ccc(Cl)cc1C(F)(F)F)n1ccnc1	inactive	–
CC(COc1ccc(Oc2ccccc2)cc1)Oc1ccccn1 (stereo not given)	inactive	–
Nc1c(Cl)cc([N+](=O)[O-])cc1Cl	inactive	–
CCc1cnc(C2=NC(C)(C(C)C)C(=O)N2)c(C(=O)O)c1 (stereo not given)	inactive	–
CCOP(=S)(Oc1cnc(C(C)(C)C)nc1)OC(C)C (stereo not given)	–	27.4 µM (active)
